Reference: PubChem BioAssay AID602261 (Sanford-Burnham Center for Chemical Genomics, 2012)
Among all 360,000 compounds or so, about 2,400 (0.67%) were called active.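 Rule for the calls: active = compounds whose normalised, plate-corrected inhibition of enzyme fluorescence in the single-dose primary screen is 50% or more; inactive = the rest.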 Many of the other results were omitted from the sample, so actives are more common in it than they were.

Target: Fatty acid synthase (Homo sapiens) (UniProt P49327)
Sequence (P49327 whole entry, looked up, the tested form may be a part): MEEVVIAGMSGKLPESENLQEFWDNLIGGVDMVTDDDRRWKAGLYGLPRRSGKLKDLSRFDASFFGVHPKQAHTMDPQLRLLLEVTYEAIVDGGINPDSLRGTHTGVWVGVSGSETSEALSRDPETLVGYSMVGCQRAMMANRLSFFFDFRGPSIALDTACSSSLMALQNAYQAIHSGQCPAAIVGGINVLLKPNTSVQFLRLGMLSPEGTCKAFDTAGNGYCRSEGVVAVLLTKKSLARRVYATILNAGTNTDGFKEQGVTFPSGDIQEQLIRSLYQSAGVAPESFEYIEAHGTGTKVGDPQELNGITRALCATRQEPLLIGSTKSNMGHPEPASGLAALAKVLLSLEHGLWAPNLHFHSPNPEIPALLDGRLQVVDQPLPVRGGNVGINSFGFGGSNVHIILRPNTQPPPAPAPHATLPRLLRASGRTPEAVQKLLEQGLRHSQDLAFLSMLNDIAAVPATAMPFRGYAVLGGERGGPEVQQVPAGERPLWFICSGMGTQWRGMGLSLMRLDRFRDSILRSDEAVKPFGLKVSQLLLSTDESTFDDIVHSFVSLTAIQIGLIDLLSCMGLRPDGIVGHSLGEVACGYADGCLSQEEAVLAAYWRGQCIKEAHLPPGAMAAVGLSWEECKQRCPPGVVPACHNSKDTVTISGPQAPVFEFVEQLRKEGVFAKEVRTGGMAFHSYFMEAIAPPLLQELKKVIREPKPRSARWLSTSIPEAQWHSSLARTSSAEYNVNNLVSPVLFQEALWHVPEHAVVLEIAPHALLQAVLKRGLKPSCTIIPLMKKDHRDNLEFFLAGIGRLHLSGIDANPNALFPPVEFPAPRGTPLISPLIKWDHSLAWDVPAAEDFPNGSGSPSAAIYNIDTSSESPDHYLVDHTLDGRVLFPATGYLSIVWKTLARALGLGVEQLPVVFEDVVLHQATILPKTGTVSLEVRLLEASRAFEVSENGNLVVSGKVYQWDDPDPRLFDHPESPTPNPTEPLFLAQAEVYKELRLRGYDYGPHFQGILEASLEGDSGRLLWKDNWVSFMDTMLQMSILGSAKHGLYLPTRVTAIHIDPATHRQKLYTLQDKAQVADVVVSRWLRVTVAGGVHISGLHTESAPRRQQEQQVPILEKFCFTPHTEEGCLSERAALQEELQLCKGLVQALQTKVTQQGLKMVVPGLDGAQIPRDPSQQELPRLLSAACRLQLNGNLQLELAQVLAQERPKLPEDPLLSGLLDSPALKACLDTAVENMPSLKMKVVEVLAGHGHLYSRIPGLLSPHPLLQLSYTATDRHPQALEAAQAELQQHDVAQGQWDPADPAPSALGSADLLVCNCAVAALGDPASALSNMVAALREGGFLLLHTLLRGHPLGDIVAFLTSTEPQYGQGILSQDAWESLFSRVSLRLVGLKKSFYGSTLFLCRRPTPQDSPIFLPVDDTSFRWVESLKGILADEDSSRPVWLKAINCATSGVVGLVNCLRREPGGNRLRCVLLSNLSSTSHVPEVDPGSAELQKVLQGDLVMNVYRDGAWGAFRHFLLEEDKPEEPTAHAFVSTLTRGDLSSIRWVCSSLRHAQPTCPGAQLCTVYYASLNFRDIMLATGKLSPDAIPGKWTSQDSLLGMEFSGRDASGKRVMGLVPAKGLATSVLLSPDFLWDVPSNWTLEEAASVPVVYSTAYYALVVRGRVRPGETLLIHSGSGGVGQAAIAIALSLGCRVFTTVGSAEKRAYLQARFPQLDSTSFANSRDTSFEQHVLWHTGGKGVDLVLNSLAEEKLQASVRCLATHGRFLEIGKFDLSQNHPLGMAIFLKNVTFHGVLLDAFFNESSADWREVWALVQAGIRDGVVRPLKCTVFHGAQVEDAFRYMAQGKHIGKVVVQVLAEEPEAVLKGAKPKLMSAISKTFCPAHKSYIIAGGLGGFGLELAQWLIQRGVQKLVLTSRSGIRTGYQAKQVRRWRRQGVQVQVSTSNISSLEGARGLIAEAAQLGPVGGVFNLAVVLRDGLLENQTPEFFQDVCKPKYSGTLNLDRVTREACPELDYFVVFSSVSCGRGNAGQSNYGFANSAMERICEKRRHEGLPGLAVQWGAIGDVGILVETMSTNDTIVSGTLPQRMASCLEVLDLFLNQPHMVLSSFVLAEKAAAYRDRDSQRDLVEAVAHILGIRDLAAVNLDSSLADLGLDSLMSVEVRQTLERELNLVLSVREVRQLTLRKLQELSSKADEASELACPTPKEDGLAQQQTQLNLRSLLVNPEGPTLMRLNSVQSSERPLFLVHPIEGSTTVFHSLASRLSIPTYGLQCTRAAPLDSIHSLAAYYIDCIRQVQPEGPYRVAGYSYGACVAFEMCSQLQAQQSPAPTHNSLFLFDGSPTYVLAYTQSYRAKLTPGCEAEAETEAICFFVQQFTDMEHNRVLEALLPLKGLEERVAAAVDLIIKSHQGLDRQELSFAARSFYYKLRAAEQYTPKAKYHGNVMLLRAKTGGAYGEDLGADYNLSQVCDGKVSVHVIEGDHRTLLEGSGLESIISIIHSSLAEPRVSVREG
Test: FAS thioesterase domain inhibitors, primary screen, biochemical, fluorescence intensity, uHTS (AID 602261);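 note: 0% = DMSO with enzyme and 100% = substrate without enzyme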
Settings: recombinant FAS-TE, OMFH fluorogenic substrate, fluorescence endpoint; at 15 µM; active compounds read high

| SMILES | inhibition |
| --- | --- |
| C/C(=N\NC(=O)c1cccnc1)c1ccc(-n2ccnc2)cc1 | -10.3% (inactive) |
| COc1ccc(/C=C(/NC(=O)c2ccco2)C(=O)Nc2ccc(C(C)=O)cc2)cc1 | -1.1% (inactive) |
| Cc1ccc(S(=O)(=O)N2CC[C@H]3[C@@H](C2)C(=O)C[C@@H](c2ccccc2)N3S(=O)(=O)c2ccc(C)cc2)cc1 | 79.6% (active) |
| COc1ccc(C2Nc3ccccc3C(=O)N2Cc2ccccc2)cc1Cn1nnc2ccccc21 (configuration not stated) | 35.8% (inactive) |
| COc1cc(-c2n[nH]c(=S)n2Cc2ccccc2)cc(OC)c1OC | -3.4% (inactive) |
| O=c1c2ccccc2cnn1Cc1n[nH]c(=S)n1-c1ccccc1F | -4.3% (inactive) |
| COc1ccc(NS(=O)(=O)c2ccc(N3CCOCC3)c(NC(=O)/C=C/C(=O)O)c2)cc1 | -5.8% (inactive) |
| COc1ccc(CNC(=O)CCCn2nc(C)c([N+](=O)[O-])c2C)cc1 | 10.9% (inactive) |
| CC[C@]12c3[nH]c4ccc(Cl)cc4c3CCN1C(=O)[C@@H](CC(=O)NCCCOC)C[C@@H]2C(=O)N1CCN(C(=O)C2CC2)CC1 | -5.2% (inactive) |
| COc1ccc2[nH]c3c(c2c1)CCN1C(=O)C(CC(=O)NCCCN(C)C)C[C@H](C(=O)N2CCOCC2)[C@@]31CCC1CCCC1 (some centres not stated) | 43.3% (inactive) |
| CCCCNC(=O)OC1CC2CC1[C@H]1CCCCN1C2=O (some centres not stated) | -13% (inactive) |
| COc1cccc(NC(=O)C2c3cc(OC)c(OC)cc3C(=O)N(C)C2c2cccnc2)c1 (configuration not stated) | -9.1% (inactive) |
| COc1ccc(S(=O)(=O)N2CCOCC2)cc1NC(=O)COc1ccccc1 | 2.1% (inactive) |
| CC(=O)c1ccc(N2CCN(S(=O)(=O)c3ccc4c(c3)CC(=O)N4C)CC2)cc1 | 8.9% (inactive) |
| O=C(NC1=NCCS1)c1ccc(Cl)s1 | -11.9% (inactive) |
| COc1ccc([N+](=O)[O-])cc1N(CC(O)Cn1nnc2ccccc21)S(=O)(=O)c1ccc(C)cc1 (configuration not stated) | 51.1% (active) |
| CCOC1=C2CN(S(=O)(=O)c3ccc(C)cc3)[C@H](c3cccs3)C[C@H]2[C@H]2C(=O)N(c3ccccc3)C(=O)[C@H]2C1 | 58% (active) |
| O=C(c1[nH]ncc1-c1ccc(Cl)cc1)C1CO1 (configuration not stated) | -22% (inactive) |
| CC(C)Oc1ccc(Cc2n[nH]c(=S)n2Cc2ccccc2)cc1Cl | 57% (active) |
| COc1ccc(NC(=O)CN2C(=O)CSc3ccc(S(=O)(=O)N4CCC(C)CC4)cc32)cc1 | 42.2% (inactive) |
| CCc1ccc(NC(=O)N2CCc3ccccc3C2)cc1 | 4.2% (inactive) |
| CCCN1Cc2cccc(C(=O)NCc3ccccc3)c2C1=O | -0.8% (inactive) |
